In PubChem BioAssay (NCATS):
A number with no mark means an inactive call. Inconclusive results are not listed. Activity calls are given as the source filed them. The call rests on the fitted dose curve; in most records, active means well fitted inhibition curve with a large enough effect; inconclusive means small, poorly fitted or top-dose-only effect; inactive means flat fitted curve, though single readings scatter.

Target: Phospholipid hydroperoxide glutathione peroxidase GPX4 (Homo sapiens) (UniProt P36969)
Assay: Primary qHTS Assay for Inhibitors of Recombinant Selenoprotein Glutathione Peroxidase 4 (GPX4) (AID 1845192); further: nearly all actives have a fitted effect of over 65% in size; on activity change, negative = inhibition: on the % scale 0 is the no-effect control and ±100 the full control effect
Conditions: recombinant GPX4, GR-coupled NADPH fluorescence, 15 min; series mostly up to 27.8 µM; activity change, negative = inhibition: at the top concentration
In short: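 GR-coupled readout: 100 nM GR, 1 mM GSH, 0.5 mM NADPH; NADPH fluorescence (ex 340/em 450 nm) read at t=0 and after 15 min RT. GPX4 200 nM, preincubated 30 min with compound; substrate 0.5 mM CHP.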

Phospholipid hydroperoxide glutathione peroxidase GPX4 (Homo sapiens), sequence (P36969 whole entry, looked up): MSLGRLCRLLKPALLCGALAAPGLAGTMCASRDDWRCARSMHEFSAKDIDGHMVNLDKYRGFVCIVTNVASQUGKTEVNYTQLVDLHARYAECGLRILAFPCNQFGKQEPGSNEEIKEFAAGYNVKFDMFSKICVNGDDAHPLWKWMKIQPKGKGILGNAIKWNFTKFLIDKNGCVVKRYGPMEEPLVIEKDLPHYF

Row | Compound | activity change, negative = inhibition | outcome
1 | C=C1C2CCC3CC2(CC(O)C2(O)C1CC(OC1OC(CO)C(O)C(O)C1O)C2(C)C)CC3(C)O (configuration not stated) | -2.85% | 
2 | C=C1CC[C@H]2[C@@](C)(CCC(O)[C@@]2(C)CO)[C@@H]1/C=C/C(=C\C(=O)O)C(=O)O (some centres not stated) | 2.87% | 
3 | Nc1ncnc2c1ncn2[C@H]1O[C@@H](C(=O)N2CCN(CC(=O)Nc3cccc4c3CNC4=O)CC2)[C@H](O)[C@@H]1O | 4.79% [at 50 µM] | 
4 | Cc1cc(O[C@@H]2O[C@H](COC(=O)CC(=O)O)[C@@H](O)[C@H](O)[C@H]2O)c(C(C)C)cc1O | -3.2% | 
5 | CC1C2=CC(=O)OC2(O)CC2C1C(OC(=O)c1ccccc1)C(OC(=O)c1ccccc1)C1(O)C2(C)CCC(O)C1(C)C(=O)O (configuration not stated) | -4.39% [at 15.3 µM] | 
6 | CC(C)NC(=O)c1ccc(C#Cc2ccncc2)cn1 | 4.77% [at 50 µM] | 
7 | O=C(O)CC1CCC(c2ccc(NC(=O)c3nnc(Nc4ccc(F)c(F)c4)o3)cc2)CC1 (configuration not stated) | 12.3% [at 50 µM] | 
8 | CCC(C)/C=C(C)/C=C/C1=CC2=C(Cl)C(=O)C(C)(OC(C)=O)C(=O)C2=CN1C(CC(=O)O)C(=O)O (configuration not stated) | -12.2% | 
9 | C[C@]12CC/C(=N\OCC(=O)O)C=C1CC[C@@H]1[C@@H]2[C@@H](O)C[C@@]2(C)[C@H]1CC[C@]2(O)C(=O)CO | -9.93% [at 50 µM] | 
10 | CNC(=O)c1ccc2c(c1)CCO[C@H]2CCN1CCN(c2ccc(C(N)=O)cc2)CC1 | -6.39% [at 50 µM] | 
11 | COC(=O)C1=CO[C@@H](O[C@@H]2O[C@H](CO)[C@@H](O)[C@H](O)[C@H]2O)/C(=C\CO)[C@@H]1CC(=O)OCCc1ccc(O)cc1 |  | inactive
12 | C/C=C/C=C/C(O)=C1/C(=O)[C@]2(C)C(=O)[C@@](C)(O)[C@H]1[C@H]([C@@]1(C)OC(=O)C(C)=C1O)[C@H]2C(=O)CC/C=C/C | -17.1% | 
13 | CC(C)(O)/C=C/C(=O)[C@](C)(O)[C@H]1[C@H](O)C[C@@]2(C)[C@@H]3CC=C4[C@@H](C=C(O[C@@H]5O[C@H](CO)[C@@H](O)[C@H](O)[C@H]5O)C(=O)C4(C)C)[C@]3(C)C(=O)C[C@]12C | 0.265% [at 15.3 µM] | 
14 | COc1ccc(CCC(=O)c2c(O)cc(O[C@@H]3O[C@H](CO)[C@@H](O)[C@H](O)[C@H]3O[C@@H]3O[C@@H](C)[C@H](O)[C@@H](O)[C@H]3O)cc2O)cc1O | -16.1% [at 50 µM] | 
15 | CC(C)c1c(NC(=O)Nc2ccc(Cl)cc2)c(=O)n(-c2ccccc2)n1C | 1.34% [at 50 µM] | 
16 | C[C@@H](c1ccccc1)N(C(N)=NC#N)c1cccc2ncccc12 | -5.84% [at 50 µM] | 
17 | CC(C)(C)NS(=O)(=O)c1ccc(-c2ccc3[nH]nc(N)c3c2)cc1 | -15.2% [at 50 µM] | 
18 | CC(=O)OC[C@]12[C@H](OC(C)=O)[C@H](OC(=O)c3ccccc3)[C@@H]3[C@@H](OC(C)=O)[C@]1(OC3(C)C)[C@H](C)C[C@H](OC(=O)c1ccccc1)[C@@H]2OC(=O)c1ccccc1 | -5.53% [at 15.3 µM] | 
19 | CC1=C2C[C@@]3(C)[C@@H](CCC[C@@H]3C)C[C@@]2(O)OC1=O | -8.31% [at 50 µM] | 
20 | CC(=O)/C=C/C1(O)C(C)CC(O[C@@H]2O[C@H](CO)[C@@H](O)[C@H](O)[C@H]2O)CC1(C)C (some centres not stated) |  | inactive
21 | CC1CCC2C(C)(C)C(O)C(O)CC2(C)C12Cc1c(O)cc(CO)c(C=O)c1O2 (configuration not stated) | -8.65% | 
22 | Cc1occc(=O)c1O[C@@H]1O[C@H](CO[C@@H]2OC[C@](O)(CO)[C@H]2O)[C@@H](O)[C@H](O)[C@H]1O | -2% | 
23 | COC(=O)c1c(CC=C(C)C)c(OC2OC(CO)C(O)C(O)C2O)c2ccccc2c1OC1OC(CO)C(O)C(O)C1O (configuration not stated) |  | inactive [at 15.3 µM]
24 | COc1ccc(OC)c(C2C(C#N)=C(N)Oc3n[nH]c(-c4ccc5ccccc5c4)c32)c1 (configuration not stated) | -12% [at 50 µM] | 

Target: Luciferin 4-monooxygenase (Photinus pyralis) (UniProt P08659)
Assay: Primary firefly luciferase (FLuc) qHTS assay for identification of artifact compounds. (AID 1845220); further: nearly all actives have a fitted effect of over 60% in size;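 on activity change, negative = inhibition: plate controls were DMSO vehicle for no effect and no enzyme for full effect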
Conditions: purified firefly luciferase, luminescence, 5 min; series mostly up to 54.1 µM; activity change, negative = inhibition: at the top concentration
In short: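 qHTS, 15 min compound preincubation with substrate (10 uM luciferin, 10 uM ATP) at RT, then 10 nM FLuc; 5 min; luminescence; % inhibition vs no-enzyme/DMSO controls, 4-parameter Hill fit.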

Row | Compound | activity change, negative = inhibition | outcome
25 | COc1cc(-c2ccc(O)cc2)c(OC)c(O)c1C1=CC(=O)OC1CC(=O)O (configuration not stated) | -10.8% | 
26 | CC/C=C/C=C/C1(C)OC(CC(CO)OC)=CC1=O (configuration not stated) | 1.44% | 
27 | CC(=O)O[C@@H]1[C@H](O[C@@H]2O[C@H](CO)[C@@H](O)[C@H](O)[C@H]2O)[C@@H](O[C@@H]2O[C@@H](C)[C@H](O)[C@@H](O[C@@H]3O[C@H](CO)[C@@H](O)[C@H](O)[C@H]3O)[C@H]2O)[C@H](OC(=O)[C@]23CCC(C)(C)C[C@H]2C2=CCC4[C@@]5(C)C[C@H](O)[C@H](O[C@@H]6O[C@H](C(=O)O)[C@@H](O)[C@H](O)[C@H]6O)[C@@](C)(C(=O)O)C5CC[C@@]4(C)[C@]2(C)CC3)O[C@@H]1C (some centres not stated) |  | inactive [at 11.6 µM]
28 | COc1cc(C2OCC3(O)C(c4ccc(O[C@@H]5O[C@H](CO)[C@@H](O)[C@H](O)[C@H]5O)c(OC)c4)OCC23O)ccc1O (some centres not stated) |  | inactive [at 25.7 µM]
29 | CC12CC(c3ccoc3)OC(=O)C1CCC1(C)C2CCC(O)C1(C)O (configuration not stated) | 3.8% | 
30 | COc1cccc2c1c(O)c(C(=O)N(C)c1ccc(C(F)(F)F)cc1)c(=O)n2C | 1.6% | 
31 | CC1(C)CC[C@]2(C(=O)OC3OC(CO)C(O)C(O)C3O)CC[C@]3(C)C(=CCC4[C@@]5(C)C[C@@H](O)[C@H](OC6OC(C(=O)O)C(O)C(O)C6O)C(C)(C)C5CC[C@]43C)[C@@H]2C1 (some centres not stated) | -3.02% [at 11.6 µM] | 
32 | CC(C)=CCC(O)[C@](C)(O)C1[C@H](O)C[C@@]2(C)C3CC=C4C(C[C@H](O)[C@@H](O[C@@H]5O[C@H](CO)[C@@H](O)[C@H](O)[C@H]5O)C4(C)C)[C@]3(C)C(=O)C[C@]12C (some centres not stated) |  | inactive [at 25.7 µM]
33 | CC1CC2OCC3(O)CCC(O)C(C14CC(c1ccoc1)OC4=O)C23CO (configuration not stated) | 3.32% | 
34 | CC(=O)OC(C)C(C)(O)C(=O)O[C@@H]1CC[C@]2(C)CC(=O)C(=C(C)C)C[C@H]2[C@]1(C)OC(C)=O (some centres not stated) | -3.94% [at 25.7 µM] | 
35 | C=C[C@@]1(C)CCC2=C([C@H]1OC(C)=O)[C@H](OC(C)=O)CC1[C@](C)(C(=O)OC)CC[C@H](OC(C)=O)[C@]21C (some centres not stated) |  | inactive [at 25.7 µM]
36 | Cc1ccc(-c2c(-c3nn(C)c4ncnc(N5CC[C@H](N6CCCCC6)C5)c34)cnn2C)cc1 |  | inactive
37 | CC1(C)CC[C@]2(C(=O)O)CC[C@]3(C)C(=CCC4[C@@]5(C)C[C@@H](O)[C@H](O)[C@@](C)(CO)C5[C@H](O)C[C@]43C)[C@@H]2C1 (some centres not stated) | 1.17% [at 25.7 µM] | 
38 | CC(C)=CCC[C@](C)(O[C@@H]1O[C@H](CO[C@@H]2O[C@@H](CO)[C@H](O)[C@H]2O[C@@H]2OC[C@@H](O)[C@H](O)[C@H]2O)[C@@H](O)[C@H](O)[C@H]1O)[C@H]1CC[C@]2(C)[C@@H]1[C@H](O)CC1[C@@]3(C)CC[C@H](O[C@@H]4O[C@H](CO)[C@@H](O)[C@H](O)[C@H]4O[C@@H]4O[C@H](CO)[C@@H](O)[C@H](O)[C@H]4O)C(C)(C)C3CC[C@]12C (some centres not stated) | 0.984% [at 11.6 µM] | 
39 | C=C1C2CCC3CC2(CC(O)C2(O)C1CC(OC1OC(CO)C(O)C(O)C1O)C2(C)C)CC3(C)O (configuration not stated) | 4.27% [at 25.7 µM] | 
40 | C=C1CC[C@H]2[C@@](C)(CCC(O)[C@@]2(C)CO)[C@@H]1/C=C/C(=C\C(=O)O)C(=O)O (some centres not stated) | 0.404% | 
41 | Nc1ncnc2c1ncn2[C@H]1O[C@@H](C(=O)N2CCN(CC(=O)Nc3cccc4c3CNC4=O)CC2)[C@H](O)[C@@H]1O | 1.43% | 
42 | Cc1cc(O[C@@H]2O[C@H](COC(=O)CC(=O)O)[C@@H](O)[C@H](O)[C@H]2O)c(C(C)C)cc1O | -10.1% [at 25.7 µM] | 
43 | CC1C2=CC(=O)OC2(O)CC2C1C(OC(=O)c1ccccc1)C(OC(=O)c1ccccc1)C1(O)C2(C)CCC(O)C1(C)C(=O)O (configuration not stated) | -0.608% [at 25.7 µM] | 

Row | Compound | activity change, negative = inhibition | outcome
44 | CC(C)NC(=O)c1ccc(C#Cc2ccncc2)cn1 |  | inactive
45 | O=C(O)CC1CCC(c2ccc(NC(=O)c3nnc(Nc4ccc(F)c(F)c4)o3)cc2)CC1 (configuration not stated) | -4.13% | 
46 | CCC(C)/C=C(C)/C=C/C1=CC2=C(Cl)C(=O)C(C)(OC(C)=O)C(=O)C2=CN1C(CC(=O)O)C(=O)O (configuration not stated) | -11.9% [at 25.7 µM] | 
47 | C[C@]12CC/C(=N\OCC(=O)O)C=C1CC[C@@H]1[C@@H]2[C@@H](O)C[C@@]2(C)[C@H]1CC[C@]2(O)C(=O)CO | -3.93% | 
48 | CNC(=O)c1ccc2c(c1)CCO[C@H]2CCN1CCN(c2ccc(C(N)=O)cc2)CC1 | 4.4% | 
49 | COC(=O)C1=CO[C@@H](O[C@@H]2O[C@H](CO)[C@@H](O)[C@H](O)[C@H]2O)/C(=C\CO)[C@@H]1CC(=O)OCCc1ccc(O)cc1 | 3.47% [at 25.7 µM] | 
50 | C/C=C/C=C/C(O)=C1/C(=O)[C@]2(C)C(=O)[C@@](C)(O)[C@H]1[C@H]([C@@]1(C)OC(=O)C(C)=C1O)[C@H]2C(=O)CC/C=C/C | -0.527% [at 25.7 µM] | 
51 | CC(C)(O)/C=C/C(=O)[C@](C)(O)[C@H]1[C@H](O)C[C@@]2(C)[C@@H]3CC=C4[C@@H](C=C(O[C@@H]5O[C@H](CO)[C@@H](O)[C@H](O)[C@H]5O)C(=O)C4(C)C)[C@]3(C)C(=O)C[C@]12C |  | inactive [at 25.7 µM]
52 | COc1ccc(CCC(=O)c2c(O)cc(O[C@@H]3O[C@H](CO)[C@@H](O)[C@H](O)[C@H]3O[C@@H]3O[C@@H](C)[C@H](O)[C@@H](O)[C@H]3O)cc2O)cc1O | -3.45% | 
53 | CC(C)c1c(NC(=O)Nc2ccc(Cl)cc2)c(=O)n(-c2ccccc2)n1C | -4.38% | 
54 | C[C@@H](c1ccccc1)N(C(N)=NC#N)c1cccc2ncccc12 |  | inactive
55 | CC(C)(C)NS(=O)(=O)c1ccc(-c2ccc3[nH]nc(N)c3c2)cc1 | 3.82% | 
56 | CC(=O)OC[C@]12[C@H](OC(C)=O)[C@H](OC(=O)c3ccccc3)[C@@H]3[C@@H](OC(C)=O)[C@]1(OC3(C)C)[C@H](C)C[C@H](OC(=O)c1ccccc1)[C@@H]2OC(=O)c1ccccc1 | 1.32% [at 25.7 µM] | 
57 | CC1=C2C[C@@]3(C)[C@@H](CCC[C@@H]3C)C[C@@]2(O)OC1=O | 4.98% | 
58 | CC(=O)/C=C/C1(O)C(C)CC(O[C@@H]2O[C@H](CO)[C@@H](O)[C@H](O)[C@H]2O)CC1(C)C (some centres not stated) |  | inactive [at 25.7 µM]
59 | CC1CCC2C(C)(C)C(O)C(O)CC2(C)C12Cc1c(O)cc(CO)c(C=O)c1O2 (configuration not stated) | -0.333% [at 25.7 µM] | 
60 | Cc1occc(=O)c1O[C@@H]1O[C@H](CO[C@@H]2OC[C@](O)(CO)[C@H]2O)[C@@H](O)[C@H](O)[C@H]1O | 1.65% [at 25.7 µM] | 
61 | COC(=O)c1c(CC=C(C)C)c(OC2OC(CO)C(O)C(O)C2O)c2ccccc2c1OC1OC(CO)C(O)C(O)C1O (configuration not stated) |  | inactive [at 25.7 µM]
62 | COc1ccc(OC)c(C2C(C#N)=C(N)Oc3n[nH]c(-c4ccc5ccccc5c4)c32)c1 (configuration not stated) |  | inactive
